# Source: PubChem (National Center for Advancing Translational Sciences (NCATS))
# In the library only some 10% were active in any assay of this set; here they are far more common.
# BAZ2B block: BAZ2B (human) inhibition; AlphaScreen BAZ2B-H3K14Ac peptide displacement; 360,000 compounds, 4.4% hits; Potency, µM (highest dose often 114 µM), for the others: at the top dose activity change, negative = inhibition, most hits filed as inhibitors; note: potency is the fitted concentration of half-maximal effect; % is set by controls: 0 for no effect and ±100 for the full control effect; nearly all actives have a fitted effect of over 60% in size
#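 BAZ2B (50 nM) with biotin-H3(5-23)K14Ac peptide (50 nM) in PBS pH 7.4, 0.01% Tween-20, preformed 30 min, then compound 30 min at room temperature; top concentration 110uM. AlphaScreen streptavidin donor/nickel chelate acceptor beads (10 ug/mL final), 20 min dark, signal read.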
# CtBP-E1A blk: CtBP/E1A binding inhibition; AlphaScreen GST-E1A/His-CtBP binding, 1536-well; hits give low values; activity change, % (concentration not given with the values); 340,000 compounds, 0.49% hits; AID 651724; in the data active = activity change below about -65%; inconclusive = mostly about -30% to -63%; note: % is set by controls: 0 for no effect and ±100 for the full control effect
#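 Protein mix (5X: 125 nM each GST-E1A, His-CtBP) was incubated with pinned compound 2 h at 37 deg C in dark, in 50 mM Tris pH 8.0 buffer with 300 mM NaCl. Glutathione donor and nickel acceptor beads followed; AlphaScreen signal read after 1 h.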
# HP1b binding inh: HP1-beta chromodomain-methylated histone interaction inhibition. Potency, µM (highest dose often 114 µM), for the others: at the top dose activity change, negative = inhibition, usual class: inhibitors. P83916. 390,000 compounds, 0.56% hits. AlphaScreen HP1-beta / biotin-H3K9me3 peptide binding; note: potency is the fitted concentration of half-maximal effect; nearly all actives have a fitted effect of over 70% in size
#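 HP1-beta protein (50 nM final) preincubated 30 min at room temperature with biotinylated H3(1-18)K9me3 peptide (50 nM) in PBS pH 7.4, 0.01% Tween-20, then compound added for 30 min. AlphaScreen streptavidin donor/nickel chelate acceptor beads (10 ug/mL final), 30 min dark, luminescence read.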
# JMJD2A Tudor: JMJD2A Tudor domain (human) inhibition; 390,000 compounds, 4.4% hits; Potency, µM (top dose mostly 114 µM), for the others: at the top dose activity change, negative = inhibition, usual class: inhibitors; AlphaScreen JMJD2A-Tudor / H3K4me3 peptide binding; O75164; note: potency is the fitted concentration of half-maximal effect; % is set by controls: 0 for no effect and ±100 for the full control effect; nearly all actives have a fitted effect of over 50% in size
# Six1-Eya2 inh: Six1/Eya2 interaction inhibition. AlphaScreen GST-Six1/His-Eya2 binding, biochemical; hits give low values. activity change, % (no concentration beside the values). 360,000 compounds, 0.56% hits. Q15475+O00167; in the data active = activity change below about -65%; inconclusive = mostly about -30% to -63%; note: % is set by controls: 0 for no effect and ±100 for the full control effect
#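 Six1/Eya2 binding was read as AlphaScreen signal after compounds were pinned into GST-Six1 plus His-tagged Eya2 (5X stock 250/500 nM) in pH 8.0 Tris/NaCl/TCEP buffer, beads added, then incubated 1 h, 37 C, dark.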
# G9a block: inhibitors of human histone lysine methyltransferase G9a | Q96KQ7 | G9a H3K9 monomethylation, AlphaScreen, 2 h | Potency, µM (titrated, usually from 102 µM), inactives show top-dose activity, negative = inhibition, usual class: inhibitors | 350,000 compounds, 8.8% hits | AID 504332; note: potency is the fitted concentration of half-maximal effect; % is set by controls: 0 for no effect and ±100 for the full control effect; nearly all actives have a fitted effect of over 75% in size
#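 Methyltransferase reactions run at room temperature for 2 h (20 nM enzyme, 500 nM biotin-H3K9 peptide, 20 uM SAM) after a 15 min compound preincubation; product detected by AlphaScreen beads and anti-H3K9me1 antibody.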
# * = called active by the depositor; ? = inconclusive; · = no result shown; [ ] = remark or other dose. Unless noted, calls come from the whole dose curve; as a rule, active = well fitted inhibition curve with a large enough effect; inconclusive = small, poorly fitted or top-dose-only effect; inactive = no such curve, though single readings can be large or run the other way.
SMILES,BAZ2B block,CtBP-E1A blk,HP1b binding inh,JMJD2A Tudor,Six1-Eya2 inh,G9a block
Oc1ccc2ccccc2c1N=Nc1ccccc1F,2.82µM*,?,?,3.55µM*,-87.9*,2.24µM*
Cc1cc(O)c(/C=N/Nc2ccccc2)c(=O)o1,?,10.4,2.6%,8.91µM*,-1.3,?
COc1ccc(OCc2nc(C#N)c(N3CCN(c4ccc(OC)cc4)CC3)o2)cc1,?,?,-7.2%,?,?,11.2µM*
COc1cc(C(=O)N(Cc2cccnc2)c2nc3cc(C)c(C)cc3s2)cc(OC)c1OC,-2.2%,·,-0.2%,3.2%,·,4.7%[59 µM]
Cc1ccc(S(=O)(=O)N(C)C)cc1NC(=O)CSc1nc2ncc(Cl)cc2[nH]1,3.9%,0.0,-5.7%,-19.3%,-21.1,35.5µM*
Cc1ccc(NC(=O)CSCc2cc(=O)n3nc(C4CC4)sc3n2)cc1,-19.6%,0.0,14.7%,31.6µM*,-0.8,21.2%
Cc1ccc(CCNC(=O)CN2C(=O)COc3ccc(S(=O)(=O)N4CCCCCC4)cc32)cc1,-17.1%,·,38.3%,-14.7%,·,-9.4%[59 µM]
CCOC(=O)c1ccc(NC(=O)c2ccccc2[N+](=O)[O-])cc1,-21.3%,2.2,?,-32.3%[57.1 µM],1.8,-40.0%[59 µM]
COc1ccc(CCNC(=O)c2c(C)oc3ncnc(N4CCOCC4)c23)c(OC)c1,5.4%[57.1 µM],·,26.4%,-9.1%,·,-3.8%[59 µM]
CCOC(=O)CNC(=O)CSc1nc(-c2ccc(C)cc2)ns1,-2.7%,-18.2,53.0%,5.8%,-1.7,50.1µM*
O=C(NCc1ccccn1)C1CCN(Cc2cccc(OCc3ccccc3)c2)CC1,?,-7.6,?,3.55µM*,-16.1,-14.2%
O=C(/C=C/Nc1ccccc1F)c1cccs1,0.9%,-12.0,27.6%,-7.6%,4.0,31.6µM*
Cc1cc(C)cc(NC2=C(N)C(=O)c3ccccc3C2=O)c1,?,?,-19.1%,?,-70.2*,1.58µM*
COc1ccc(Cl)cc1NC(=O)CSC1=Nc2ccccc2C2=NC(CC(=O)NC3CCCCC3)C(=O)N12 (configuration not stated),-12.5%,·,26.2%,-16.1%,·,4.7%[59 µM]
COc1ccc(-c2cnnn2-c2ccc(NC(=O)c3c(F)cccc3F)cc2)cc1,-29.7%,·,15.1%,-35.2%,·,-23.0%[59 µM]
COc1cc(C)c2c(c1C=O)Oc1c(c(C)c(O)c3c1C(O)OC3=O)OC2=O (configuration not stated),79.4µM*,-4.1,-34.7%,79.4µM*,?,?
Cc1csc(NC(=O)c2cccnc2Cl)n1,·,1.0,-0.2%,-12.8%,9.2,·
CCCCCn1c(=O)[nH]c2cc(C(=O)N3CCN(c4cc(Cl)ccc4C)CC3)ccc2c1=O,0.9%,·,6.1%,-21.5%,·,6.9%[59 µM]
COc1ccc(OC)c(/C=N/NC(=O)CCN2CCN(C(c3ccccc3)c3ccccc3)CC2)c1,?,0.8,-17.1%,?,-13.7,10µM*
Cc1ccc(CN(C(=O)c2ccco2)C(C(=O)NC2CCCC2)c2cccnc2)cc1 (configuration not stated),-16.4%,-2.0,6.7%,-9.8%,1.4,3.7%
COc1ccc(S(=O)(=O)N2CCC(n3c(C)nc4cccnc43)CC2)cc1Cl,3.0%,·,56.1%,-6.2%,·,0.4%[59 µM]
CN1CCN(c2ccccc2/C=C2/C(=O)Nc3ccccc32)CC1,-37.1%,-16.3,19.0%,-29.2%,-4.1,50.1µM*
CN(C(=O)CSc1nc2ccc(NC(=O)c3cccs3)cc2s1)c1ccccc1,-18.4%,·,30.1%,-9.6%,·,-5.7%[59 µM]
COc1ccc(-c2ccc3c(N)c(C(=O)NC(C)C)sc3n2)cc1OC,-0.7%,-23.3,76.5%,23.5%,-15.3,-43.7%
COc1ccc(S(=O)(=O)Nc2c(C(=O)O)[nH]c3ccccc23)cc1OC,?,0.1,-13.6%,?,-12.5,12.6µM*
SMILES,BAZ2B block,CtBP-E1A blk,HP1b binding inh,JMJD2A Tudor,Six1-Eya2 inh,G9a block
Cc1cc2c(s1)c1cnn(Cc3cc(F)ccc3C)c(=O)c1n2C,·,·,·,-5.5%,·,·
COc1ccc(-c2cccc(NS(=O)(=O)c3cccs3)c2)nn1,0.0%,·,9.6%[57 µM],-6.1%,·,17.1%[59 µM]
O=C(Nc1ccc(Br)c2ccccc12)c1ccc2ccccc2c1O,28.2µM*,·,?,?,-20.0,28.2µM*
CCCN1C(=O)/C(=C/c2ccc(N3CCCC3)c(C)c2)NC1=S,35.5µM*,-18.8,?,35.5µM*,-15.9,-48.5%[0.0925 µM]
CCN1CCN(CC(=O)Nc2ccc(N(C)C)cc2)CC1,?,11.6,-4.1%,7.08µM*,-15.8,?
CN1CCN(c2ncc3nc(-c4ccc(F)cc4)c(=O)n(C4CC4)c3n2)CC1,·,·,·,·,·,-4.2%[0.501 µM]
Cc1cc(C)c(NC(=O)C(C)n2c(=O)cc(-c3ccccc3)c3c(C)nn(C)c32)c(C)c1 (configuration not stated),1.1%,·,70.3%,-13.3%,·,4.2%[59 µM]
CCN(C(=O)C(C)N1C(=O)/C(=C/c2cccs2)SC1=S)C1CCS(=O)(=O)C1 (configuration not stated),?,·,37.9%,26.5%,-17.3,44.7µM*
Cc1ccc(Cl)cc1N1CCN(C(=O)CCn2c(=O)c3cccn3c3cccnc32)CC1,-18.3%,·,23.5%,-27.5%,·,-6.7%[59 µM]
Cc1ccc(CN2COc3ccc4c(-c5ccccc5)cc(=O)oc4c3C2)cc1,2.2%,·,88.9%,1.0%,·,27.1%[59 µM]
CC(C)CNC(=O)c1c(-c2ccccc2)c(-c2ccccc2)nn(C)c1=O,-4.4%,·,43.0%,8.8%,·,7.4%[59 µM]
O=C(Oc1cccc([N+](=O)[O-])c1)c1ccc2c(=O)n3c(nc2c1)CCC3,50.1µM*,-10.2,-10.8%,?,?,6.9%[12.7 µM]
COc1cccc(C2=CC(c3ccc(N(C)C)cc3)n3ncnc3N2)c1 (configuration not stated),4.2%,·,·,·,·,39.8µM*
CC(C)N(CCNCC(O)COc1ccc(C(C)(C)c2ccccc2)cc1)C(C)C (configuration not stated),50.1µM*,5.6,-13.7%,5.62µM*,4.3,20µM*
COc1cccc(OC)c1C(=O)Nc1nnc(-c2cccs2)s1,-1.1%,1.3,-2.1%,-13.8%,2.1,·
Cc1cc(C)nc(NS(=O)(=O)c2ccc(N=Cc3c(C)[nH]n(-c4ccccc4)c3=O)cc2)n1,-6.9%,2.4,-4.6%,79.4µM*,?,4.8%[59 µM]
